MK inhibit – S. pneumoniae MK inhibitors, primary screen, biochemical, PK/LDH-coupled NADH absorbance; mevalonate kinase [Streptococcus pneumoniae D39]; purified MK, PK/LDH-coupled NADH absorbance 340 nm; inhibition, % at 10 µM; hit rate 0.48% among 65,000;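 active means ranked among the strongest by inhibition in the single 10 µM screen, a fixed top-ranked set picked for dose follow-up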
A340 absorber – compound light absorbance at 340 nm, profiling panel, artefact control, biochemical, MLSMR library, data from PS, PMK, MK assays; compound absorbance at 340 nm, fold over control; fold change at 10 µM; 65,000 tested, under 10 active; AID 708, 2007;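 active means at 10 µM dose, initial 340 nm absorbance at least 2 fold that of control wells; inactive means change under 2 fold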;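 further: initial absorbance extrapolated from kinetic A340 decline of NADH oxidation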
PMK inhibit – S. pneumoniae PMK inhibitors, primary screen, biochemical, mevalonate pathway, pilot trial included. phosphomevalonate kinase (Streptococcus pneumoniae D39). purified PMK, PK/LDH-coupled NADH absorbance 340 nm. inhibition, % at 10 µM. hit rate 0.49% among 65,000;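 active means top-ranked compounds by inhibition in the single 10 µM screen, taking a fixed number of the strongest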
Spn DPM-DC inh – S. pneumoniae DPM-DC inhibitors, primary screen, biochemical, PK/LDH-coupled NADH fluorescence; diphosphomevalonate decarboxylase (Streptococcus pneumoniae D39); purified DPM-DC; calls only at 10 µM; hit rate 0.49% among 65,000; AID 556, 2006;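 active means the 320 compounds with the highest percent inhibition in the single-dose primary screen, excluding strongly autofluorescent ones, cut at about 32% in these data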;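 further: kinetic rate of NADH fluorescence loss reporting ADP formed by the decarboxylase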
NADH coupling – inhibitors of PK/LDH coupling enzymes, profiling panel, artefact control, biochemical, MLSMR library; coupled PK/LDH NADH assays, four targets; IC50, µM (series often up to 10 µM); hit rate 0.02% among 65,000; AID 774, 2007;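 active means single-dose screening hits from any of four coupled enzyme assays that gave an IC50 when retested across doses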;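 further: the DPM-DC format reads NADH fluorescence rather than 340 nm absorbance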
Fluor 339 460 – intrinsic fluorescence of library compounds, ex339/em460 – biochemical, MLSMR library, data from DPM-DC assay, artefact control, profiling panel | compound autofluorescence, ex339/em460 nm, NADH buffer; active compounds read high; 1 = no-compound wells, NADH background | fluorescence fold increase at 10 µM | hit rate 5.5% among 65,000 | AID 709, 2007;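 active means at 10 µM, mean starting fluorescence two-fold or more over control wells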;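 further: signal is the first read of a kinetic run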
Hits are given with their value; n = inactive; x = no result shown; + = active, no number. Rows were chosen to be rich in hits. Some 6.3% of all compounds tested hit in one or more screens of this group.

SMILES	MK inhibit	A340 absorber	PMK inhibit	Spn DPM-DC inh	NADH coupling	Fluor 339 460
O=C1c2cccnc2C(=O)N1Cc1ccc2c(c1)OCO2	n	n	n	n	n	n
Cc1occc1-c1nnc(SCC(=O)Nc2ccccc2N2CCCCC2)n1C	n	n	n	n	n	n
CCOC(=O)c1ccc(N2CC(O)=C(c3nc4ccccc4c(=O)[nH]3)C2=N)cc1	n	n	n	x	n	2.36
COCCn1c(N)c(C(=O)OCc2ccccc2)c2nc3ccccc3nc21	n	n	n	x	n	3.8
CC1CCC(NC(=O)CN2C(=O)C3CCCN3c3ncc(Cl)cc32)CC1 (configuration not stated)	n	n	n	n	n	2.3
CCCC(=O)Nc1cccc(NC(=O)CN2CCN(c3ccccc3OC)CC2)c1	n	n	27	n	n	n
CCOC(=O)c1cc(C#N)c(NCc2ccccc2)nc1C	n	n	n	n	n	n
CCOC(=O)N1CCN(C(=O)c2cc(-c3ccc(OCC)cc3)nc3ccccc23)CC1	n	n	n	x	n	5.2
CC1(C)Cc2c(C#N)c(NCC3CCCO3)nc(-c3ccco3)c2CO1 (configuration not stated)	n	n	n	x	n	2.3
O=C(Nc1ccc2oc(-c3ccccc3F)nc2c1)c1ccc2c(c1)OCCO2	n	n	n	n	n	3.25
Cc1cc(C(=O)CSc2nnnn2-c2ccccc2)c(C)n1CC1CCCO1 (configuration not stated)	n	n	n	n	n	n
O=C(Cn1ncc2c1-c1ccccc1OC2)N1CCN(c2ccccn2)CC1	n	n	n	n	n	n
CCC(CC)C(=O)Nc1nnc(-c2cccs2)s1	n	n	n	n	n	2.62
O=C(Cc1ccccc1)NCc1nc2ccccc2[nH]1	n	n	n	n	n	n
COc1ccccc1Oc1c(C)oc2cc(OC(=O)c3ccco3)ccc2c1=O	n	n	n	n	n	2.6
COc1ccc(-c2cc(O)cc(O)c2)cc1	n	n	n	n	n	n
O=C(c1ccco1)N1CCN(c2ncnc3c2[nH]c2ccc(Br)cc23)CC1	n	n	n	n	n	n
Cc1ccc2c(c1)N(CCC(=O)NCCCOC(C)C)C(=O)C(C)O2 (configuration not stated)	n	n	n	n	n	n
O=C(NCc1ccco1)c1cc(-c2ccccc2)c(N2CCOCC2)s1	n	n	n	n	n	n
CCC(=O)Nc1nonc1-c1nc2ccccc2n1Cc1ccc(Cl)c(Cl)c1	n	n	n	n	n	2.2
O=C(NCc1ccco1)c1c[nH]c2ccc(S(=O)(=O)N3CCOCC3)cc2c1=O	n	n	n	x	n	2.1
Cn1nnnc1SCc1cn2cccnc2n1	n	n	n	x	n	3.3
c1ccc(NC(=NCc2ccco2)c2ccccc2)cc1	n	n	27	n	n	n
O=C(NC1CCCC1)c1ccc(S(=O)(=O)N2CCCC2)cc1	n	n	n	n	n	2.1
Cc1ccc(F)c(NC=C2C(=O)OC(C)(C)OC2=O)c1	n	n	n	n	n	n
SMILES	MK inhibit	A340 absorber	PMK inhibit	Spn DPM-DC inh	NADH coupling	Fluor 339 460
O=c1oc2c(CN3CCCCCC3)c(O)ccc2cc1-c1nc2ccccc2[nH]1	n	n	n	x	n	4.7
CC(=O)N1CCc2cc(S(=O)(=O)NC3CCCc4ccccc43)ccc21 (configuration not stated)	n	n	27	n	n	n
COc1cccc(Nc2cc(C)nc3nc(C)nn23)c1	n	n	n	n	n	n
O=C(Nc1ccc2nsnc2c1)c1cccs1	n	n	n	n	n	n
CCOC(=O)c1cccc(NC(=O)C(NS(=O)(=O)c2ccc3c(c2)CCN3C(C)=O)C(C)C)c1 (configuration not stated)	n	n	n	n	n	n
COC(=O)c1[nH]c2cccc(OC)c2c1NC(=O)CN1CCC(C(N)=O)(N2CCCCC2)CC1	n	n	n	x	n	3.7
CCN1CC=C2C(C#N)=C(N)C(C#N)(C#N)C(CCc3ccccc3)C2C1 (configuration not stated)	n	n	n	x	n	5.1
O=C(CCNc1ccc(F)cc1)c1ccco1	n	n	n	n	n	n
Cc1onc(-c2c(F)cccc2Cl)c1C(=O)OCn1nnc2ccccc2c1=O	n	n	n	n	n	n
CCCCCCn1c(CN2CCCCC2CC)nc2c1c(=O)n(C)c(=O)n2C (configuration not stated)	n	n	n	n	n	n
O=C(c1cc(-c2ccco2)on1)N1CCCc2ccccc21	50	n	31	n	n	n
O=c1[nH]c(-c2ccccc2O)nc2c1CCCC2	n	n	n	n	n	3.3
COc1cccc(C2=CC(c3ccc(N(C)C)cc3)n3ncnc3N2)c1 (configuration not stated)	n	n	n	n	n	2.1
Cn1c(=O)c2cc(S(=O)(=O)NC(C(=O)NCc3cccnc3)c3ccccc3)ccc2n(C)c1=O (configuration not stated)	n	n	n	n	n	n
COc1cc2[nH]c3c(N4CCN(c5ccccn5)CC4)ncnc3c2cc1OC	n	n	n	x	n	3.7
COc1ccc(-c2nc(C#N)c(NCc3ccccc3Cl)o2)cc1	n	n	n	n	n	3.1
Cc1cc(C)n(-c2ccc(C(=O)C(C#N)c3nc4ccccc4n3C)cc2)n1 (configuration not stated)	n	n	n	n	n	n
CCOC1(OCC)N=C(N)C2(C#N)C(c3ccc(NC(C)=O)cc3)C12C#N (configuration not stated)	n	n	n	n	n	n
CCCCNc1cc(C(=O)O)cc(S(N)(=O)=O)c1Oc1ccccc1	n	n	n	n	n	n
O=C(NC1CCCCC1)C1CC(=O)N(c2ccc(Cl)cc2)C1 (configuration not stated)	n	n	28.0	n	n	n
CC1(C)CC(=O)C2=C(C1)NC(Nc1nc3ccccc3o1)=NC21CCCCC1	n	n	n	n	n	2.4
CN(C)c1ccc(NC(=O)Cn2c(=O)n(Cc3ccccc3)c(=O)c3ccccc32)cc1	n	n	n	n	n	n
O=C(c1cc2c(s1)-c1ccccc1OC2)N1CCCC1	n	n	n	x	n	2.17
CCOC(=O)c1sc2nc(N3CCOCC3)c3c(c2c1N)CCCC3	n	n	n	x	n	3.7
CC(=O)C(Sc1nc(-c2ccc(F)cc2)nc2c1c(=O)n(C)c(=O)n2C)C(C)=O	n	n	n	n	n	n
COc1ccc(-c2cn3cccnc3n2)cc1NC(=O)C1CCCC1	n	n	n	x	n	4.78
O/N=C1/CCCSc2ccccc21	n	n	n	n	n	n
CCOC(=O)N1CCC(NC(=O)c2ccc3c(c2)N(C)CCS3)CC1	n	n	n	x	n	3.4
Cc1nn(-c2ccc(F)cc2F)c2c1-c1nc(N3CCCC3)ncc1CC2	n	n	n	x	n	5.1
CCOc1ccc(-n2c(-c3ccco3)n[nH]c2=S)cc1	60.0	n	n	n	n	n

Screens as filed in PubChem BioAssay.
